Tests used:
Settings in all cases: concentration: 1 μM, replicates: in singlicate; n = 1
[1] = system: CDKL5
[2] = system: CHEK1
[3] = system: CHEK2
[4] = system: CIT
[5] = system: CLK1
[6] = system: CLK2
[7] = system: CLK3
[8] = system: CLK4
[9] = system: CSF1R-autoinhibited
[10] = system: CSF1R
[11] = system: CSK
[12] = system: CSNK1A1L
[13] = system: CSNK1A1
[14] = system: CSNK1D
[15] = system: CSNK1E
[16] = system: CSNK1G1
[17] = system: CSNK1G2
[18] = system: CSNK1G3
[19] = system: CSNK2A1
[20] = system: CSNK2A2
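Note: KINOMEscan kinase panel screen.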

Compound	%Inh [1] [%]	%Inh [2] [%]	%Inh [3] [%]	%Inh [4] [%]	%Inh [5] [%]	%Inh [6] [%]	%Inh [7] [%]	%Inh [8] [%]	%Inh [9] [%]	%Inh [10] [%]	%Inh [11] [%]	%Inh [12] [%]	%Inh [13] [%]	%Inh [14] [%]	%Inh [15] [%]	%Inh [16] [%]	%Inh [17] [%]	%Inh [18] [%]	%Inh [19] [%]	%Inh [20] [%]
COc1cccc(NC(=O)Nc2ccc(C)c(-c3ccc(C(=O)Nc4ccncc4)cc3)c2)c1 [GSK1398474]	0	7	0	94.8	29	0	65	5	0	86	0	0	0	31	42	8	25	34	0	10
CN1c2ccc(-c3ccc(C(N)=O)cc3)cc2-c2[nH]ncc2S1(=O)=O	0	0	49	0	25	70	0	15	17	0	0	0	3	1	1	0	0	0	0	1
CCc1ccc(-c2ccc3c(c2)-c2n[nH]cc2S(=O)(=O)N3C)cc1	0	0	0	0	0	0	1	4	5	0	0	0	0	32	0	0	0	0	0	0
COc1cc2ncnc(Nc3cccc(Br)c3)c2cc1OC.Cl [GI230329]	0	0	54	53	31	0	0	15	44	4	0	10	0	0	31	12	0	26	8	0
Cc1cnc(N)c(/C=C/c2cncc(C(=O)NCCc3ccc(Cl)cc3Cl)c2)c1.Cl [GSK190937]	9	0	26	31	38	48	0	57	6	25	0	0	0	34	20	24	2	3	0	0
c1ccc(-c2ccnc3[nH]ccc23)cc1 [SB-693578]	9	12	0	3	12	8	29	5	47	8	0	20	0	1	42	90.3	0	5	0	0
COC(=O)C(NC(=O)NC1CCN(c2ccnc(Nc3ccc(F)cc3)n2)C1)c1ccccc1 (stereo not drawn) [GSK1379712]	3	3	37	0	9	0	0	0	34	5	0	3	0	92	19	5	1	25	3	0
CCn1c(-c2ccccc2)nc2cnccc21 [SB-733416]	4	29	0	23	17	0	0	3	0	13	0	11	0	2	24	0	0	11	0	1
CCCCc1nn2ncccc2c1-c1ccnc(NC2CC2)n1 [GW684374]	0	0	3	25	40	26	90.7	0	0	7	2	0	18	90.1	92.4	0	0	25	0	5
Nc1nccc(-c2c(-c3ccc(F)cc3)ncn2C2CCN(Cc3ccccc3)CC2)n1 [SB-219980]	2	0	8	97.6	0	6	0	0	15	0	0	49	95.1	94.1	99.4	0	0	0	0	6
Fc1ccc(-c2nn3cccc(F)c3c2-c2ccncc2)cc1 [GW475620]	0	0	0	96.3	22	0	6	26	0	0	0	30	69	94	96.2	16	2	24	11	9
CNc1nc(-c2ccc3c(N)n[nH]c3c2)cc(N2C[C@@H](C(=O)Nc3ccccc3)CC[C@H]2C)n1 [GSK2298859]	1	0	11	89	33	68	6	43	0	2	0	6	0	15	36	16	0	28	2	3
Cc1ccccc1-c1cc(-c2c[nH]nc2-c2ccccn2)ccn1 [GW680061]	0	85	4	24	15	0	0	15	10	3	0	7	12	24	16	2	0	1	13	0
O=C(Nc1n[nH]c2cc(-c3ccsc3)ccc12)C1CC1 [SB-732932]	17	0	0	0	2	21	0	7	16	16	0	17	0	0	0	24	0	0	29	52
COc1ccc(Nc2nccc(N3CCC(NC(=O)C(C)c4ccc(Cl)cc4)CC3)n2)cc1 (stereo not drawn) [GSK1379812]	100	0	0	9	13	11	0	9	0	0	0	0	0	18	35	7	0	19	0	21
Cn1cncc1C(=O)NC1CCN(c2ccnc(Nc3ccc(F)cc3)n2)C1 (stereo not drawn) [GSK1379717]	0	0	0	0	23	0	0	0	0	6	9	0	0	0	0	0	0	17	0	0
CSc1ccc(-c2nc3n(c2-c2ccncc2)CCC3)cc1 [SKF-105561]	6	0	0	11	5	0	13	3	3	40	0	5	5	6	7	0	0	1	8	0
Nc1cccc(-c2ccc3c(N)n[nH]c3c2)n1 [GSK2192730]	4	0	13	17	28	18	0	0	0	14	15	0	77	0	39	4	0	19	27	42
COC(=O)c1cccc(NC(=O)NC2CCN(c3ccnc(Nc4ccc(F)cc4)n3)C2)c1 (stereo not drawn) [GSK1379725]	7	0	0	12	10	0	0	10	0	2	0	3	0	21	7	0	0	9	0	0
FC(F)(F)c1ccccc1-c1cc(-c2c[nH]nc2-c2ccccn2)ccn1 [GW679396]	0	99.9	0	41	8	1	0	21	0	0	0	3	0	36	23	16	0	24	7	17
CC(=O)c1c(C)c2cnc(Nc3ccc(N4CCNCC4)cn3)nc2n(C2CCCC2)c1=O	0	0	16	3	23	0	100	13	7	7	0	0	24	8	99.9	0	0	0	0	13

Source: paper PMC5540273 (PLoS ONE, 2017)
